# Most compounds without a hit are left out; they make up all but 7.5% or so of the library.
# FLuc counter: firefly luciferase modulation, counter-screen for miR-21 project; P08659; purified FLuc, Km substrates, luminescence inhibition; Potency, µM (series often up to 57.5 µM), without a hit: at the top dose activity change, negative = inhibition, most hits filed as inhibitors; 360,000 tested, 6.9% active;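 further: plate controls were vehicle for no effect and reference inhibitor for full effect; nearly all actives have a fitted effect of over 55% in size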
# Target sequence (P08659 whole entry, looked up): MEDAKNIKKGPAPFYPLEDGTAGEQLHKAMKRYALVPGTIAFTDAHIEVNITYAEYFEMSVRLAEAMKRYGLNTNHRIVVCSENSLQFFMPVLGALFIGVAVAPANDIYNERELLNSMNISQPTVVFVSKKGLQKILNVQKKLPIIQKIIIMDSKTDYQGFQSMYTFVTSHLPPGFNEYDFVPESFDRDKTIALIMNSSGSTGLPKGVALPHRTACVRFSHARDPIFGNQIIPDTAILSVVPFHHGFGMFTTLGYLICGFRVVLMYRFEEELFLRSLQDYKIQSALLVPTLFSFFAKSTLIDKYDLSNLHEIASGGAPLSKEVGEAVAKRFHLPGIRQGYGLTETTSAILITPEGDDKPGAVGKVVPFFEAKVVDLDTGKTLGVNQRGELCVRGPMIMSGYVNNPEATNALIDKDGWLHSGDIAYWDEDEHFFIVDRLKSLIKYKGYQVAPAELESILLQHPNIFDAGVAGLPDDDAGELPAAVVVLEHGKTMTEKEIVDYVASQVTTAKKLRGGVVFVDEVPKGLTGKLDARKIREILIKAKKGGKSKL
#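 Purified P. pyralis luciferase (10nM final) with 10uM D-luciferin and 10uM ATP (Km levels) in 50mM Tris acetate pH 7.5, 10mM Mg acetate, 0.01% Tween-20, 0.05% BSA; qHTS 6-point titration, ~60 µM downward; luminescence read.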
# SMN2 splice enh: increases expression of the SMN2 splice variant. HEK293 SMN2-luciferase splicing reporter, luminescence, 30-36 h. 210,000 tested, 2.8% active. Potency, µM (titrated, usually from 46.1 µM), for inactives: at the highest dose activity change, positive = activation, usual class: activators. AID 1458; further: % of control where 0% means no effect; nearly all actives have a fitted effect of over 55% in size
#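 HEK293 cells carry an SMN2 […]–luciferase reporter in which exon 7 inclusion puts luciferase in frame. Cells were plated 10-12 h before compound addition, then incubated 30-36 h at 37C. ONE-Glo luminescence was read; sodium butyrate at 4.5 mM final served as control.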
# ELG1 genotoxic: genotoxicity induction in ELG1-luciferase HEK293T cells; AID 504466; HEK293T ELG1-luciferase reporter, luminescence, 16 h; 330,000 tested, 1.3% active; Potency, µM (highest dose often 46 µM), inactives show at the top dose activity change, positive = activation, actives largely listed as activators; further: % of control where 0% means no effect; nearly all actives have a fitted effect of over 60% in size
#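 Screening used a luciferase reporter fused to human ELG1 in HEK293T cells. Luminescence was read on a CCD plate imager after 16 hr exposure and 30 min ONE-Glo incubation.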
# NPC1 promoter act: activators of NPC1 promoter; Huh7 NPC1 promoter luciferase reporter, 24 h; Potency, µM (doses to about 9.22 µM), for the others: at the highest dose activation, actives largely listed as activators; 320,000 tested, 2.4% active; AID 485313; further: % of control where 0% means no effect; nearly all actives have a fitted effect of over 60% in size
#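 Cells: Huh7 expressing luciferase under the NPC1 promoter, 1500/well. Seeded 2 h, compound added, incubated 24 h at 37 °C. Luciferase reagent, 10 min ambient, then luminescence.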
# Rab9 prom act: Rab9 promoter activation | Potency, µM (doses to about 9.22 µM), inactives show at the highest dose activation, negative = inhibition, actives largely listed as activators | Huh7 Rab9 promoter-luciferase reporter, luminescence, 24 h | 320,000 tested, 2.8% active; further: % of control where 0% means no effect; nearly all actives have a fitted effect of over 60% in size
#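 Luminescence from Amplite-detected luciferase (10 minutes, ambient) reports Rab9 promoter activation. Before that, stable Rab9-luciferase Huh7 cells (1500/well, reduced-serum OP-MEM I plus 10% FBS) were exposed to compound for 24 hours at 37C.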
# An asterisk follows results filed as active; ? = inconclusive; nt = not tested or not shown; [ ] = another dose, or the depositor's remark. The call rests on the fitted dose curve; in most records, active means well fitted curve in the direction sought with a large enough effect; inconclusive means small, poorly fitted or top-dose-only effect, or another doubt; inactive means no such curve, though single readings can be large; an effect the other way counts as inactive or inconclusive. Potency means the concentration at half of the fitted maximal effect.
SMILES,FLuc counter,SMN2 splice enh,ELG1 genotoxic,NPC1 promoter act,Rab9 prom act
COC(=O)C1CCN(Cc2cn(Cc3ccccc3)nc2-c2cc3ccccc3o2)CC1,0%,nt,-7%,0%,0%
CC(C)NC(=O)c1ccc(Cn2c(SCC(N)=O)nc3ccccc3c2=O)cc1,6%,nt,nt,nt,nt
COc1ccc(-c2cn3cccc(C)c3n2)cc1F,6µM*,5.6µM*,4.6µM*,?,2.5µM*
Cc1ccc(OC(=O)COc2ccccc2)c(-n2nc3ccccc3n2)c1,8.5µM*,20%,7.3µM*,3.5µM*,2µM*
Cc1nn(CCCC(=O)NCCCN2CCN(C)CC2)c(=O)c2c1sc1ccccc12,-2%,nt,-2%,0%,0%
Cc1cc(N(CCO)CCO)ccc1N=Nc1cc(F)ccc1F,24µM*,?,?,?,?
COc1ccccc1NC(=O)C(C)OC(=O)C1CCC(C(C)(C)C)CC1 (centres undefined),-10%,nt,8%,-1%,0%
c1cncc(-c2nc(-c3cccs3)cs2)c1,27µM*,-4%,14%,29%,19%
Cc1cc2nc(/C(C#N)=C\c3ccc(-c4ccccc4C(=O)O)o3)[nH]c2cc1C,1.5µM*,nt,3%,18%,5%
Cc1cc(=O)[nH]c(SCCCOc2ccccc2Cl)n1,24µM*,-3%,-7%,12%,1%
CCOC(=O)C1(Cc2cccc(OC)c2)CCCN(C(=O)CCN2CCCO2)C1 (centres undefined),15µM*,nt,23µM*,3.5µM*,3.2µM*
O=S(=O)(c1ccc(Cl)cc1)c1nc(-c2cccs2)oc1SCc1ccc(F)cc1,4%,-18%,nt,nt,nt
COCC(C)n1c(C)cc(C(=O)COC(=O)c2ccc3c(c2)NC(=O)CS3)c1C (centres undefined),?,-25%,-4%,1%,-1%
CCCCNC(=O)c1c(C)oc2ncn(CC(C)C)c(=O)c12,-6%,nt,nt,nt,nt
COc1ccc(NC(=O)CSc2ncc(-c3ccc(F)cc3)n2Cc2ccco2)cc1,3%,-61%,-7%,-2%,-6%
Cc1cc(/C=C2\C(=N)N3C(SCc4ccccc4)=NSC3=NC2=O)c(C)n1Cc1ccccc1,21µM*,-10%,0%,-1%,-1%
Cc1ccc(-n2c(/C=C/c3c(C)n(C)c4ccccc34)nc3ccccc3c2=O)cc1,-2%,0%,nt,nt,nt
COc1ccc(-n2c(-c3ccc(F)cc3)cnc2SCC(=O)NCc2ccco2)cc1,24µM*,6%,?,0%,14%
Cc1cc(NC(=O)CCS(=O)(=O)c2cc(Br)cc3c2N(C(=O)C2CC2)CC3)ccc1Br,-11%,-5%,nt,nt,nt
CCOc1ccc(-c2cc(C(=O)OC)[nH]n2)cc1,9.5µM*,nt,?,3.2µM*,2.2µM*
COc1cccc(NC(=O)CN(C)C(=O)c2c(C)noc2C)c1,-1%,nt,3%,0%,8%
CC(C)n1nnnc1SCC(=O)N1N=C(c2cccs2)CC1c1cccs1 (centres undefined),24µM*,nt,16%,29%,?
O=C(Nc1cccc(F)c1)Nc1ccc(Cl)cn1,?,nt,17%,?,?
Cc1cc(C)nc(NC(=O)/C=C/c2ccccc2Cl)n1,?,?,11%,28%,?
CN(C)c1cccc(C(=O)Nc2cccc(F)c2)c1,19µM*,14µM*,?,2.2µM*,2.8µM*
SMILES,FLuc counter,SMN2 splice enh,ELG1 genotoxic,NPC1 promoter act,Rab9 prom act
N#C/C(=C(/O)c1ccc2c(c1)OCO2)c1nc2cc(C(F)(F)F)ccc2s1,17µM*,nt,-8%,-5%,-3%
Cc1ccccc1C(=O)NNc1ncnc2c1cnn2-c1cccc(Cl)c1,4%,nt,nt,nt,nt
COc1ccc(CNC(=O)c2cc(-c3cccs3)on2)cc1,-18%,-35%,2%,9%,6%
COc1cccc(C(=O)Nc2ccc3c(C)cc(=O)oc3c2)c1,1.9µM*,nt,2.3µM*,1.1µM*,0.71µM*
CCOc1ccccc1-c1nc(-c2ccc(-c3ccccc3)nc2OCC)no1,0%,1%,nt,nt,nt
Cc1c(NC(=O)c2cn3ccccc3n2)cccc1-n1cnnn1,?,nt,13%,25%,18%
